# Measured values from PubChem BioAssay (NCATS).
# Results filed as inconclusive are left out. A call without a number means that no potency is given here. Calls of active or inactive are those of the source. Calls come from the whole dose curve; as a rule, active = well fitted curve in the direction sought with a large enough effect; inconclusive = small, poorly fitted or top-dose-only effect, or another doubt; inactive = no such curve, though single readings can be large; an effect the other way counts as inactive or inconclusive.
# Legend:
# [1] = Quantitative High-Throughput drug screen in 47 multiple myeloma cell lines against the NCATS MIPE library collection: MMM1_PLB cell viability assay (AID 1918976); note: nearly all actives have a fitted effect of over 35% in size; note: potency is the fitted concentration of half-maximal effect
# In short: (§1)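 Cells were exposed to library compounds for 48 hours, after which ATP was measured by CellTiter-Glo. Signal was taken as median relative luminescence units.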
# [2] = Quantitative High-Throughput drug screen in 47 multiple myeloma cell lines against the NCATS MIPE library collection: NCIH929_DSMZ cell viability assay (AID 1918978); note: nearly all actives have a fitted effect of over 35% in size; note: potency is the fitted concentration of half-maximal effect
# In short: as §1
# [3] = Quantitative High-Throughput drug screen in 47 multiple myeloma cell lines against the NCATS MIPE library collection: OCIMY1_PLB cell viability assay (AID 1918979); note: nearly all actives have a fitted effect of over 35% in size
# In short: as §1
# [4] = Quantitative High-Throughput drug screen in 47 multiple myeloma cell lines against the NCATS MIPE library collection: MM1S_ATCC cell viability assay (AID 1918980); note: nearly all actives have a fitted effect of over 45% in size; note: potency is the fitted concentration of half-maximal effect
# In short: as §1
# [5] = Quantitative High-Throughput drug screen in 47 multiple myeloma cell lines against the NCATS MIPE library collection: KMS26_JCRB cell viability assay (AID 1918975); note: nearly all actives have a fitted effect of over 45% in size
# In short: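 Steps: seed 500 cells per well; pin-transfer MIPE 4.0 library; incubate 48 h at 37C, 5% CO2, humidified; add CellTiter-Glo, 5 min room temperature; read luminescence.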
# [6] = Quantitative High-Throughput drug screen in 47 multiple myeloma cell lines against the NCATS MIPE library collection: MOLP8_DSMZ cell viability assay (AID 1918977); note: nearly all actives have a fitted effect of over 45% in size
# In short: as §1
# [7] = Quantitative High-Throughput drug screen in 47 multiple myeloma cell lines against the NCATS MIPE library collection: KMS21BM_JCRB cell viability assay (AID 1918974); conditions: ATP luminescence, 48 h; viability: at 45.8 µM (top of the series) unless noted; note: potency is the fitted concentration of half-maximal effect
# In short: (§2)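 Relative luminescence from CellTiter-Glo served as the viability signal, referenced to DMSO-treated (100%) and cell-free medium (0%) controls. Treatment lasted 48 hours at 37C with 500 cells per well.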
# [8] = Quantitative High-Throughput drug screen in 47 multiple myeloma cell lines against the NCATS MIPE library collection: KMS20_JCRB cell viability assay (AID 1918973); note: potency is the fitted concentration of half-maximal effect; nearly all actives have a fitted effect of over 45% in size
# In short: as §2
compound,measurement,setting,value
CC(C)[C@H](CO)Nc1nc(Nc2ccc(C(=O)O)c(Cl)c2)c2ncn(C(C)C)c2n1,Potency,[1],23.5 µM (active)
same,Potency,[2],23.5 µM (active)
O=c1c(-c2ccc(O)cc2)coc2cc(OC3O[C@H](CO)[C@H](O)[C@H](O)[C@H]3O)cc(O)c12 (some centres not stated),Potency,[1],18.7 µM (active)
same,Potency,[2],2.09 µM (active)
same,Potency,[3],inactive
same,Potency,[4],4.18 µM (active)
O=c1[nH]cnc2c1ncn2[C@H]1CC[C@@H](CO)O1,Potency,[5],inactive
same,Potency,[3],inactive
same,Potency,[4],11.8 µM (active)
O=c1cc(-c2ccccc2)oc2cc(O)cc(O)c12,Potency,[3],inactive
N[C@@]1(C(=O)O)CS(=O)(=O)[C@H]2[C@H](C(=O)O)[C@H]21,Potency,[6],inactive
same,Potency,[3],inactive
same,Potency,[4],3.72 µM (active)
CO[C@H]1C[C@@H]2CC[C@@H](C)[C@@](O)(O2)C(=O)C(=O)N2CCCC[C@@H]2C(=O)O[C@H]([C@H](C)C[C@@H]2CC[C@H](OP(C)(C)=O)[C@H](OC)C2)CC(=O)[C@H](C)C=C(C)[C@@H](O)[C@@H](OC)C(=O)[C@H](C)C[C@H](C)C=CC=CC=C1C,Potency,[7],18.7 µM (active)
same,Potency,[4],inactive
N[C@H](CSC(c1ccccc1)(c1ccccc1)c1ccccc1)C(=O)O,Potency,[1],inactive
same,Potency,[4],13.2 µM (active)
COc1ccc2c(Oc3ccc(NC(=O)c4c(C)n(CC(C)(C)O)n(-c5ccccc5)c4=O)nc3)ccnc2c1,Potency,[2],inactive
same,Potency,[3],inactive
Cc1nnc(C(C)C)n1C1C[C@H]2CC[C@@H](C1)N2CC[C@H](NC(=O)C1CCC(F)(F)CC1)c1ccccc1 (some centres not stated),Potency,[6],inactive
same,Potency,[2],9.35 µM (active)
same,Potency,[4],1.05 µM (active)
O=C(O)c1ccc(-c2c[nH]c3ncc(-c4ccccc4)cc23)cc1C1CCCC1,viability,[7],272% (active)
same,Potency,[5],inactive
NC(=O)c1cccc2[nH]c(-c3ccc([C@H]4CCCN4)cc3F)nc12,Potency,[3],inactive
COc1ccc(Cc2ccc(NC(N)=O)cc2)cc1-c1cccc(Cl)c1,Potency,[5],inactive
same,Potency,[3],inactive
CO[C@H]1C[C@@H]2CC[C@@H](C)[C@@](O)(O2)C(=O)C(=O)N2CCCC[C@@H]2C(=O)O[C@H]([C@H](C)C[C@@H]2CC[C@H](OC(=O)C(C)(CO)CO)[C@H](OC)C2)CC(=O)[C@H](C)C=C(C)[C@@H](O)[C@@H](OC)C(=O)[C@H](C)C[C@H](C)C=CC=CC=C1C,Potency,[8],11.8 µM (active)
same,Potency,[2],18.7 µM (active)
same,Potency,[4],inactive
CC#CCn1c(N2CCC[C@@H](N)C2)nc2c1c(=O)n(Cc1nc(C)c3ccccc3n1)c(=O)n2C,Potency,[5],inactive
same,Potency,[6],inactive
same,Potency,[4],20.9 µM (active)
CC1CCC(C(=O)N(c2cc(C#CC(C)(C)C)sc2C(=O)O)C2CCC(O)CC2)CC1 (configuration not stated),Potency,[3],inactive
same,Potency,[4],inactive
CC(C)(C)C(=O)Oc1ccc2c(c1)nc(NC(=O)c1cccc([N+](=O)[O-])c1)n2CCCO,Potency,[5],inactive
same,Potency,[1],13.2 µM (active)
same,Potency,[2],inactive
same,Potency,[4],23.5 µM (active)
CC1(C)CCC[C@@]2(C)[C@@H]1CC[C@@]1(C)OC(=O)C[C@H]21,Potency,[7],inactive
same,Potency,[2],inactive
same,Potency,[3],inactive
